Source: PubChem BioAssay
Rows were chosen to be rich in hits. Some 18% of all compounds tested hit in one or more screens of this group.
HepG2 tox – qHTS for Inhibitors of TGF-b: Cytotox Counterscreen | HepG2 CAGA-GFP viability, ATP luminescence, 18 h | hit rate 0.76% among 410,000 | Potency, µM (top dose mostly 46.1 µM), actives largely listed as cytotoxic | AID 588856, 2011
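CellTiter-Glo luminescence gave cytotoxicity after 18 hours at 37 degrees C. The cells were HepG2 CAGA-GFP in 1% FBS DMEM, stimulated with 500 pg/mL TGF-beta after compound addition. %Activity was normalised to no-cell wells (complete cell-killing) and DMSO (no toxicity), and curves were fitted and classified.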
IL-1B inflam inh – qHTS for Inhibitors of Inflammasome Signaling: IL-1-beta AlphaLISA Primary Screen; THP-1 LPS/ATP IL-1B secretion, AlphaLISA, 16 h; stronger effect = lower value; hit rate 4.7% among 360,000; activity change, % at 57.5 µM; AID 743279, 2014; in the data active means activity change below about -50%; inconclusive means mostly about -30% to -49%
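Secreted IL-1B measured by AlphaLISA bead assay after 16 h compound exposure of THP-1 cells; compounds (final up to 57.5 uM) added 1 h before LPS (250 ng/mL) and ATP (1.25 mM) stimulation; lower signal means less secretion.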
TDP1 cell CPT – qHTS for Inhibitors of human tyrosyl-DNA phosphodiesterase 1 (TDP1): qHTS in cells in presence of CPT. chicken DT40 Tdp1-/-;hTDP1 cells + 20 nM CPT, ATP luminescence, 48 h. Potency, µM (titrated, usually from 46.2 µM), hits mostly inhibitors. hit rate 12% among 420,000; further: nearly all actives have a fitted effect of over 55% in size
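Chicken DT40 Tdp1-/- cells stably complemented with human TDP1 were seeded at 400 cells/well in medium containing 20 nM camptothecin, exposed to pin-transferred compounds, and grown at 37 °C for at least 48 hr. Viability was read as ATP luminescence.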
TDP1 inh – qHTS Assay for Inhibitors of Tyrosyl-DNA Phosphodiesterase (TDP1) | Tyrosyl-DNA phosphodiesterase 1 (Homo sapiens), Q9NUW8 | recombinant TDP1, AlphaScreen DNA substrate cleavage | Potency, µM (top dose mostly 130 µM), most hits filed as inhibitors | hit rate 0.28% among 350,000 | AID 485290, 2010; further: nearly all actives have a fitted effect of over 40% in size
Target sequence (Q9NUW8 whole entry, looked up): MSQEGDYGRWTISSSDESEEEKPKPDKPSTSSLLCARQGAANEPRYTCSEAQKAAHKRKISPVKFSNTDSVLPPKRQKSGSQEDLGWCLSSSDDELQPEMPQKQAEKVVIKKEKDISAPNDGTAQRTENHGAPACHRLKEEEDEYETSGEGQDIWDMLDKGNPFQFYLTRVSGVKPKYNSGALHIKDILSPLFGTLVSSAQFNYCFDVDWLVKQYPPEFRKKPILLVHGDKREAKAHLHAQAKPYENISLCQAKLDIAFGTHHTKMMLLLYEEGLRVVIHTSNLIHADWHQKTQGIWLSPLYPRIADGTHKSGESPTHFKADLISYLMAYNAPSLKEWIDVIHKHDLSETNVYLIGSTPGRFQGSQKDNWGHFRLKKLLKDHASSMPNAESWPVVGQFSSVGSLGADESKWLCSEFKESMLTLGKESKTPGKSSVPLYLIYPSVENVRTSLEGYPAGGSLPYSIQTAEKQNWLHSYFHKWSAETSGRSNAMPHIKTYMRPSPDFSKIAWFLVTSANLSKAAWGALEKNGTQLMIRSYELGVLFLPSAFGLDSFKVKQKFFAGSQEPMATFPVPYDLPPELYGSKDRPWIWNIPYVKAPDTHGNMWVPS
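E. coli-derived human Tdp1, 1 nM final. Cpd preinc 15 min RT; substrate 15 nM final, 5 min RT; AS bead mix 10 ug/ml final, 10 min RT. Signal loss = tyrosine-FITC cleavage. No-enzyme wells = max signal.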
TDP1 cell noCPT – qHTS for Inhibitors of human tyrosyl-DNA phosphodiesterase 1 (TDP1): qHTS in cells in absence of CPT; DT40 Tdp1-/- hTDP1 cells, no CPT, ATP luminescence, 48 h; Potency, µM (doses to about 46.2 µM), most hits filed as inhibitors; hit rate 15% among 420,000; further: nearly all actives have a fitted effect of over 55% in size
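Growth of hTDP1-complemented DT40 Tdp1-knockout cells is measured by ATP luminescence after at least 48 hr compound exposure at 37 °C, with DMSO substituting for the 20 nM CPT used in the parallel screen.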
TGFb inhibitor – qHTS for Inhibitors of TGF-b | hit rate 1.2% among 410,000 | HepG2 CAGA-GFP TGF-b/SMAD3 reporter, GFP fluorescence, 18 h; TGF-beta stimulated, 500 pg/mL final | Potency, µM (highest dose often 46.1 µM), most hits filed as inhibitors; further: nearly all actives have a fitted effect of over 65% in size
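GFP signal (ex488/em500-530) from TGF-beta-stimulated HEPG2 CAGA-GFP cells, 500 pg/mL final, 18 h at 37 degrees C in DMEM plus 1% FBS, normalized to unstimulated and DMSO-stimulated controls.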
Hits are given with their value; - = inactive; ? = inconclusive; . = no result given; [ ] = remark or other dose. Unless noted, the call rests on the fitted dose curve; in most records, active means well fitted curve in the direction sought with a large enough effect; inconclusive means small, poorly fitted or top-dose-only effect, or another doubt; inactive means no such curve, though single readings can be large; an effect the other way counts as inactive or inconclusive.

SMILES | HepG2 tox | IL-1B inflam inh | TDP1 cell CPT | TDP1 inh | TDP1 cell noCPT | TGFb inhibitor
COc1cc([C@@H]2c3cc4c(cc3[C@H](O)C3COC(=O)[C@@H]32)OCO4)cc(OC)c1OC (stereo partly drawn) | . | . | . | - | . | .
CCCNC(=O)[C@H]1O[C@@H]1C(=O)N[C@H](C(=O)N1CCC[C@H]1C(=O)OC)[C@@H](C)CC | . | . | 1.9µM | - | 2.4µM | .
Cc1noc(C(=O)N2CCN(Cc3ccc4c(c3)OCO4)CC2)c1Cl | - | - | - | . | ? | -
CC(=NNS(=O)(=O)c1cccc([N+](=O)[O-])c1)c1ccc(-n2ccnc2)cc1 | - | - | - | - | ? | -
Cc1noc(C)c1S(=O)(=O)N(CC(=O)Nc1ccc(C(F)(F)F)cc1)c1ccc(C(C)C)cc1 | - | . | 16.4µM | - | 23.1µM | ?
Cc1sc2ncnc(N3CCC(C(=O)Nc4ccc(S(N)(=O)=O)cc4)CC3)c2c1C | - | - | ? | - | 15µM | -
CCCCCCCCCCC(C)(C)C(=O)Nc1c(OC)cc(OC)cc1OC | - | . | 10µM | - | 10µM | ?
OCCNCCCCOc1ccc(OCc2ccccc2)cc1 | - | -81 | ? | - | ? | -
COC(=O)CC[C@@H](C)[C@H]1CC[C@H]2[C@@H]3CC[C@@H]4C[C@H](O)CC[C@]4(C)[C@H]3C[C@H](O)[C@]12C | . | . | ? | - | - | .
CCN(C(=O)c1c(C)noc1C)c1c(N)n(Cc2ccccc2)c(=O)[nH]c1=O | - | - | - | - | - | -
O=C(CSc1nc2ccccc2[nH]1)c1ccc(Cl)s1 | - | - | - | - | - | -
O=C1C(C2=NC(c3ccccn3)C3C(=O)N(c4ccccc4)C(=O)C23)=C(O)c2ccccc21 (stereo not drawn) | - | - | - | - | - | -
O=[N+]([O-])c1ccc2c(c1)C=C/C2=C/c1ccccc1 | - | . | 13µM | . | 18µM | ?
CCOC(=O)c1c(NC(=O)COc2ncnc3ccccc23)sc(C(C)=O)c1C | - | - | 13µM | - | 13µM | -
O=C(CSCc1nc2cccnc2n1C1CCCCC1)NCc1cccc(Cl)c1 | - | . | 23.1µM | - | 10.3µM | ?
CCOC(=O)Cc1nnc(Nc2cc(C)ccc2C)c2ccccc12 | - | - | ? | - | - | -
CCCCCCCC/C=C/CCCCCCCCOP(=O)([O-])OCC[N+](C)(C)C | . | . | ? | - | ? | .
O=C(Nc1ccon1)c1cc2c(s1)CCCCCC2 | - | - | - | - | - | -
Cc1noc2ncnc(N3CCCCC3)c12 | - | - | - | - | ? | -
CC(OC(=O)C1CC1C)C(=O)Nc1ccc(Cl)cn1 (stereo not drawn) | - | - | - | - | - | -
CCOC(=O)CN1C(=O)CSc2ccc(S(=O)(=O)N3CCCC3)cc21 | - | -52 | - | - | ? | -
CCCCNC(=O)CSc1nc2cc3c(cc2c(=O)n1CCCCCC(=O)NCCc1ccc(OC)c(OC)c1)OCO3 | - | . | - | - | - | -
COc1ccc(C)cc1NC(=O)c1nn(-c2ccccc2)cc1OC | - | -87 | ? | - | 21µM | -
Cc1ccccc1N(C(=O)c1snc(C(N)=O)c1N)C(C(=O)NC1CCCCC1)c1ccc(O)cc1 (stereo not drawn) | - | - | ? | - | ? | -
CN1C(=O)c2ccccc2Sc2ccc(NC(=O)NCc3ccccc3Br)cc21 | - | . | 16.4µM | - | 20.6µM | ?
SMILES | HepG2 tox | IL-1B inflam inh | TDP1 cell CPT | TDP1 inh | TDP1 cell noCPT | TGFb inhibitor
COc1cc(NS(=O)(=O)c2ccc3c(c2)CC(C)N3C(=O)C2CCC2)cc(OC)c1OC (stereo not drawn) | . | . | . | - | . | .
O=S(=O)(NC1CCCCC1)c1ccc(N2CCOCC2)nc1 | - | - | - | - | - | -
COc1cccc2c1O/C(=N\O)C(C(=O)Nc1ccc(C)cc1)C2 (stereo not drawn) | - | - | 5.8µM | . | 5.2µM | -
CCc1ccccc1N(C(=O)c1cccs1)C1C=CS(=O)(=O)C1 (stereo not drawn) | - | - | - | - | ? | -
COCCN1CCCC(CNCc2cn(C)nc2-c2ccc(Oc3ccccc3)cc2)C1 (stereo not drawn) | - | -51.3 | 18.4µM | - | 5.8µM | -
Cc1cc(C(=O)N2CCN(C(c3ccccc3)c3ccccc3)CC2)on1 | - | - | 8.2µM | - | 23.1µM | ?
Clc1cccc(OCCOCCN2CCNCC2)c1Cl | - | - | - | . | 23.1µM | -
Cc1c(CC(=O)N2CCCCC2)c(=O)oc2cc(O)ccc12 | - | . | - | - | - | -
COc1ccc(-c2cc(C(=O)NCc3ccco3)c3ccccc3n2)c(OC)c1 | - | - | ? | 8.9µM | ? | -
CCOc1cc(C(=O)NCc2ccccc2)ccc1OCC(=O)N1CCOCC1 | - | - | - | - | - | -
Cc1[nH]c2ccccc2c1C(=O)CN1C(=O)NC2(CC(C)CC(C)(C)C2)C1=O (stereo not drawn) | - | - | 14.6µM | - | ? | -
COc1ccc(CCC(=O)NCCS(=O)(=O)N2CCN(c3ccccc3F)CC2)cc1 | - | - | ? | - | ? | -
CCN(C(=O)/C=C/c1cc(OC)c(OC)c(OC)c1)C1CCCCC1 | - | - | ? | . | ? | ?
COc1cc(-c2cc(C(=O)Nc3ccc(O)cc3)c3ccccc3n2)cc(OC)c1OC | - | -52 | 10µM | - | ? | -
COC(=O)c1cc2c(C)[nH]c(C)c2cc(C(=O)OC)c1=O | - | - | 7.31µM | - | 6.51µM | -
O=C(NN1CCCC1)NS(=O)(=O)c1ccc(Cl)cc1 | . | . | - | . | - | .
COc1ccccc1NC(=O)COc1ccccc1C(=O)c1cnn(-c2ccccc2)c1 | - | - | 21µM | - | 23µM | -
Cc1ccc(NC(=O)CN2CCN(C3CCCCC3)C(=O)C2=O)cc1 | - | . | - | - | - | -
CC(C)CCn1c(SCc2ccc(Cl)cc2)nc2c1c(=O)[nH]c(=O)n2C | - | - | 16µM | - | 18µM | -
COCCNC(=O)C1(C)CCCN(Cc2ccc3ccccc3c2Br)C1 (stereo not drawn) | - | - | ? | . | ? | ?
